TDP1 cell CPT: DT40-hTDP1 cell growth loss with CPT; chicken DT40 Tdp1-/-;hTDP1 cells + 20 nM CPT, ATP luminescence, 48 h; Potency, µM (titrated, usually from 46.2 µM), without a hit: at the top dose activity change, negative = growth inhibition, actives largely listed as inhibitors; 420,000 compounds, 12% hits; further: potency means the concentration at half of the fitted maximal effect; nearly all actives have a fitted effect of over 55% in size
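Cell growth measured by CellTiter-Glo luminescence after a minimum 48 h, 37 C compound exposure with 20 nM CPT in Tdp1-knockout DT40 cells stably expressing hTDP1, seeded 400/well; qHTS titration format.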
IL1B secr inh: inflammasome signaling inhibition, IL-1 beta readout; 360,000 compounds, 4.7% hits; activity change, % at 57.5 µM; THP-1 LPS/ATP IL-1B secretion, AlphaLISA, 16 h; hits give low values; in the data active means activity change below about -50%; inconclusive means mostly about -30% to -49%
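THP-1 cells pretreated 1 hr with compounds (up to 57.5 uM final), then stimulated with LPS (250 ng/mL final) plus ATP (1.25 mM final); secreted IL-1B measured by AlphaLISA after 16 hr, decreased signal indicating inhibition.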
HT1080NT lethal: kills 2HG-producing HT-1080-NT fibrosarcoma cells; HT-1080-NT fibrosarcoma viability, CellTiter-Glo ATP luminescence, 48 h; 360,000 compounds, 1.6% hits; Potency, µM (top dose mostly 46.1 µM), inactives show at the highest dose activity, negative = less viability, usual class: cytotoxic;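 further: NT is the 2HG producing partner of a matched IDH1 knockdown line; potency means the concentration at half of the fitted maximal effect; 0% = DMSO-treated cells and -100% = media-only wells without cells; nearly all actives have a fitted effect of over 55% in size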
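Toxicity toward the 2HG-producing NT line was scored as %Activity, normalised to DMSO and no-cell wells, from CellTiter-Glo luminescence after 48 hours' treatment.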
TDP1 cell noCPT: qHTS for Inhibitors of human tyrosyl-DNA phosphodiesterase 1 (TDP1): qHTS in cells in absence of CPT; 420,000 compounds, 15% hits; DT40 Tdp1-/- hTDP1 cells, no CPT, ATP luminescence, 48 h; Potency, µM (titrated, usually from 46.2 µM), inactives show top-dose activity change, negative = growth inhibition, usual class: inhibitors; further: potency means the concentration at half of the fitted maximal effect; nearly all actives have a fitted effect of over 55% in size
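Luminescent ATP content (CellTiter-Glo) served as the growth readout. Knockout chicken DT40 cells expressing human TDP1 were exposed to compounds without camptothecin for a minimum 48 hr at 37 °C.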
HT1080 IDH1KD tx: HT-1080 IDH1 knockdown cell toxicity (counter line); 360,000 compounds, 2% hits; HT-1080 IDH1 knockdown viability, ATP luminescence, 48 h; Potency, µM (highest dose often 46.1 µM), for inactives: top-dose activity, negative = toxicity, hits mostly cytotoxic; AID 686971;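 further: potency means the concentration at half of the fitted maximal effect; 0% = DMSO wells and -100% = cell-free medium wells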
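Knockdown cells (IDH1KD HT-1080) received compounds 2 h after plating at 750 cells/well and were kept 48 h at 37 °C in 5% FBS RPMI. A CellTiter-Glo luminescence read gave % activity for curve fitting.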
* = called active by the depositor; ? = inconclusive; . = no result given; ! = not active in a repeat; [ ] = remark or other dose. Hits are enriched below; roughly 19% of the tested compounds scored in any of these assays. Unless noted, the call rests on the fitted dose curve; in most records, active means well fitted curve in the direction sought with a large enough effect; inconclusive means small, poorly fitted or top-dose-only effect, or another doubt; inactive means no such curve, though single readings can be large; an effect the other way counts as inactive or inconclusive. Unless noted, on the % scale 0 is the no-effect control and ±100 the full control effect.

SMILES | TDP1 cell CPT | IL1B secr inh | HT1080NT lethal | TDP1 cell noCPT | HT1080 IDH1KD tx
Nc1c(C(=O)OCc2ccccc2)c2nc3ccccc3nc2n1Cc1cccs1 | ? | -90* | ? | ? | ?
O=C(c1cn(Cc2ccccc2)c2ccccc12)N1CCCCC1 | -12% | -17 | -1% | -7% | -18%
COC(=O)c1cn(CC(=O)NC2CCCCC2)c2ccccc12 | -2% | 9 | ? | 1% | 3%
CCCc1nn(C)c2c1C(c1ccncc1)C(C#N)=C(N)O2 (centres undefined) | ? | -3 | 3% | 29µM* | 10%[9.24 µM]
c1ccc2c(c1)Sc1ccccc1N2C[C@@H]1CN2CCC1CC2 | -5% | . | . | -3% | .
N[C@@H](Cn1cc(I)c(=O)[nH]c1=O)C(=O)O | 9% | . | . | -4% | .
CC1CCCC(C)N1c1nnc(NC(=O)Cn2c(=O)oc3ccccc32)s1 (centres undefined) | -20% | 11 | -4% | 13µM* | 1%
O=[N+]([O-])c1ccc(N2CCCC2)cc1N/N=C1\CN2CCC1CC2 | ? | -16 | 14% | 21µM* | 23%
CN1C2CCC1CC(=NO)C2 | 0% | 11 | 11% | -3% | 0%
O=C(COc1ccc(Cl)cc1)Nc1ccc(Cl)cc1C(=O)c1ccccc1 | -6% | . | . | -9% | .
CC(C)(C)c1cc(O)ccc1O | 1.7µM* | . | . | 1.2µM* | .
Cn1cccc1/C=C1/C(=O)NC(=O)N(Cc2ccccc2)C1=O | 4.6µM* | -22 | -17% | 2.3µM* | ?
Clc1ccc2c(c1)C(c1ccccc1Cl)=NCc1nnc(N3CCN(CCSc4ccccc4)CC3)n1-2 | 26µM* | 28 | -5% | ? | -8%
COc1ccc2c(c1)/C(=C/c1cnc[nH]1)C(=O)N2 | 2.6µM* | -111* | ? | 1.2µM* | 15µM*!
CCn1c(=O)n(CC)c2cc([N+](=O)[O-])c(N3CCNCC3)cc21 | 8% | 21 | -9% | 1% | -13%
O=C1NC(=O)N(Cc2ccc(F)cc2)C(=O)/C1=C\C=C\c1ccco1 | 7.3µM* | -96* | 21µM* | 7.3µM* | ?
Cn1ccc2c(-c3ccc(F)nc3)cc3c(c21)C1CCC3C1 (centres undefined) | ? | 41 | 2% | ? | -13%
Cc1cc(=O)oc2cc(OCC(=O)N3CCN(C(C)c4ccccc4)CC3)c(Cl)cc12 (centres undefined) | ? | ? | -14% | ? | -12%
COc1ccc(CN2Cc3cnnn3-c3ccccc3C2C#N)cc1 (centres undefined) | 1.8µM* | -102* | 8.2µM* | 1.8µM* | 6.5µM*
CN1CCC2(CC1)CC(NC=O)c1ccccc1O2 (centres undefined) | 11% | -15 | -12% | 0% | -4%
CC(C)CCC1(CCO)C(=O)NC(=S)NC1=O | -10% | -6 | 1% | -1% | -1%
CCC(C)OC(=O)c1c(N)n(Cc2cccs2)c2nc3ccccc3nc12 (centres undefined) | ? | ? | -16% | ? | ?
CC(=O)OC1C(O)C2=C3C4(C)C1C(C)(C)C(=O)CC4C3(O)C(OC(C)=O)C1(CC1C)C2=O (centres undefined) | 5.8µM* | -121* | -3% | 7.3µM* | 13%
Cc1ccc2c(c1)C1CN(C)CCC1N2C(=O)Nc1ccc(Cl)cc1 (centres undefined) | ? | -72* | ? | 26µM* | ?
O=C(Cn1cc(C(=O)c2ccccc2)c2ccccc21)Nc1ccc(Br)cc1 | ? | . | . | 23µM* | .
COc1ccccc1NC(=O)N(Cc1ccc2c(c1)OCO2)C1CCN(Cc2ccccc2)CC1 | 4.6µM* | . | . | 5.2µM* | .
COc1ccc(-c2csc(Nc3ccc(S(N)(=O)=O)cc3)n2)cc1 | ? | ? | ? | ? | 18µM*
COC(=O)C1=C(c2ccc(Cl)c(C(F)(F)F)c2)C[C@@H]2CC[C@H]1N2C(=O)N1CCC(O)(c2ccc(Cl)cc2)CC1 | ? | -83* | ? | ? | ?
C[C@H]1C[C@@H]2[C@H]([C@@H](O)C[C@@]3(C)[C@H]2CC[C@]3(O)C(=O)COC(=O)CCC(=O)O)[C@@]2(C)C=CC(=O)C=C12 | ? | . | . | -16% | .
